Rab7 wt GTP bind = modulators of GTP binding to Rab7, primary screen, biochemical, wildtype, multiplex bead flow cytometry. AID 758, 2007. actives 0.055% (n = 190,000). Rab7 GTPase wild type (dog), Bodipy-FL-GTP binding. GST-Rab7 beads, fluorescent GTP binding; actives lie on both sides; untreated = 100%, excess cold GTP = 0%. GTP binding activity (percent of control), % at 10 µM;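 active = fluorescent GTP binding to Rab7 beads changed by at least 20 points from the 100% baseline, either direction, mostly lower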;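 also: median green fluorescence of bound Bodipy-FL-GTP per Rab7 bead population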
Rab2 wt GTP = modulators of GTP binding to Rab2A wildtype, primary screen, biochemical, dog, bead-based flow cytometry, multiplex | Ras-related protein Rab-2A (Canis lupus familiaris), P61105 | GTP binding activity, % at 10 µM | actives 0.19% (n = 190,000) | AID 760, 2007 | GST-Rab2 wt beads, Bodipy-GTP binding;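 active = GTP binding activity at least 20 points away from 100%, either lowered or raised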;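 also: 0% = beads with excess unlabeled GTP and 100% = no-compound control corrected for plate trend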
Cdc42 wt = modulators of GTP binding to wildtype Cdc42, primary screen, biochemical, multiplex bead flow cytometry, Bodipy-GTP; Cell division control protein 42 homolog (Homo sapiens), P60953; AID 761, 2007; GST-Cdc42 beads; actives lie on both sides; percent activity (GTP binding), % at 10 µM; actives 0.2% (n = 190,000);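 active = percent activity GTP binding at least 20 points away from the 100% baseline, either down as inhibitor or up as activator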;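 also: median bead fluorescence of bound Bodipy-FL-GTP at 100 nM; 0% = excess unlabeled GTP control and 100% = no compound control; below 100% means less GTP binding so inhibitor and above means activator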
Target sequence (P60953 whole entry, looked up): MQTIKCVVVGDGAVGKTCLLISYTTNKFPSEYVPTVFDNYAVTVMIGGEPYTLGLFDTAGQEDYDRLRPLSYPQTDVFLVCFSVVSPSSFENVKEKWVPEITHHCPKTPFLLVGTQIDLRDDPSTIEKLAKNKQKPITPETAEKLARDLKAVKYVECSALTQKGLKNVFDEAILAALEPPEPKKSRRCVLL
Rac1 wt modul = wildtype Rac1 GTP binding modulators, primary screen, biochemical, GST-Rac1 beads, flow cytometry, multiplex; Ras-related C3 botulinum toxin substrate 1 (Homo sapiens), P63000; fluorescent GTP binding; actives lie on both sides; 0 = cold GTP competed, 100 = untreated; GTP binding activity (% of control), % at 10 µM; actives 0.27% (n = 190,000); AID 757, 2007;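 active = GTP binding activity at least 20 points away from the 100% control level, either lower or higher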
HRas wt GTP = modulators of GTP binding to HRas wildtype, primary screen, biochemical, bead-based flow cytometry, multiplex. GTPase HRas (Homo sapiens), P01112. GST-Ras wt beads, Bodipy-FL-GTP binding; actives lie on both sides. GTP binding activity, % at 10 µM. actives 0.14% (n = 190,000). AID 759, 2007;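 active = GTP binding activity at least 20% away from the 100% baseline, either lowered as inhibitor or raised as activator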;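 also: 0% = unlabeled GTP competition control and 100% = no-compound control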
Target sequence (P01112 whole entry, looked up): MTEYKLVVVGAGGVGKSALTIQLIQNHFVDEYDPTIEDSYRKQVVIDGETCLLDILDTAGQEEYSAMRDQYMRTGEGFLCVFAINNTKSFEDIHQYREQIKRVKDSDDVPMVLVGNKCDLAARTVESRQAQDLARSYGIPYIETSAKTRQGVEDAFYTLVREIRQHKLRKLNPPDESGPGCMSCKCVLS
Rac1 act GTP bind = GTP binding modulators of activated mutant Rac1, primary screen, biochemical, bead-based flow cytometry, multiplex, fluorescent GTP. GST-Rac1 activated beads; actives lie on both sides; 100% means binding = to untreated wells. percent activity (GTP binding), % at 10 µM. Ras-related C3 botulinum toxin substrate 1 (Homo sapiens), P63000. actives 0.11% (n = 190,000). AID 764, 2007;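 active = GTP binding at least 20 percentage points away from the 100% baseline, in either direction, so actives lie on both sides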
* = called active by the depositor; [ ] = dose if it differs, or a comment. Rows were chosen to be rich in hits. Some 0.37% of all compounds tested hit in one or more screens of this group.

SMILES	Rab7 wt GTP bind	Rab2 wt GTP	Cdc42 wt	Rac1 wt modul	HRas wt GTP	Rac1 act GTP bind
Cc1cc(Cl)ccc1OCC(=O)OCC(=O)Nc1ccc(F)c([N+](=O)[O-])c1	89	64*	77*	97	74*	91
COc1ccc(Nc2nc(-c3c(C)nc4ncccn34)cs2)cc1	84	76*	76*	65*	77*	83
CC(=O)C1=C(O)C(=O)N(CCCn2ccnc2)C1c1ccc(Cl)cc1 (stereo unspecified)	97	95	97	103	100	97
COc1ccc(S(=O)(=O)N2CCCCC2)cc1NC(=O)c1ccc([N+](=O)[O-])o1	97	84	82	74*	86	87
COc1cc(C(=O)OCC(=O)Nc2ccc3c(c2)OC(F)(F)O3)ccc1OCc1c(C)noc1C	28*	40*	34*	39*	43*	37*
O=NN(CCc1ccncc1)c1ccc(OCc2ccccc2)cc1	91	94	96	92	93	93
COc1cc(NS(=O)(=O)c2ccc(NC(=O)/C=C/c3cccc([N+](=O)[O-])c3)cc2)ncn1	90	86	83	79*	86	86
Cc1noc(C)c1COc1ccc(C(=O)OCC(=O)NCc2ccccc2Cl)cc1	104	96	100	102	99	98
Clc1ccc(Cn2ncc3c(N4CCOCC4)ncnc32)cc1	99	59*	95	102	97	98
COC(=O)c1c(N2C(=O)[C@H]3[C@@H](C2=O)[C@]2(C(=O)Nc4ccccc42)N2CCC[C@@H]32)sc(C)c1C	112	102	99	103	100	95
Cc1cc(NC(=O)CSc2nnc(C3CC3)n2-c2ccccc2)no1	97	95	100	98	97	95
Cn1c(=O)c2c(ncn2CC(O)CNc2cccc(Cl)c2)n(C)c1=O (stereo unspecified)	107	107	107	124*[activator]	106	104
COc1ccccc1C(=O)N=Nc1c(O)[nH]c2ccc([N+](=O)[O-])cc12	66*	51*	51*	45*	53*	66*
COc1ccccc1Oc1ccccc1C(=O)O	112	116	122*[activator]	130*[activator]	114	119
COc1ccc(-c2nn3c(-c4ccco4)nnc3s2)cc1OC	88	71*	68*	70*	68*	82
Cc1cc(Cl)c(S(=O)(=O)Nc2ccccn2)cc1OCC(N)=O	102	99	98	100	102	100
Oc1ccc(NC(=S)N=Nc2c(O)[nH]c3ccccc23)cc1	101	75*	71*	70*	77*	86
O=C(CCc1ccccn1)N1CCCC(CNS(=O)(=O)c2cccs2)C1 (stereo unspecified)	62*	62*	61*	54*	60*	53*
COC(=O)C1=C(C)NC(=O)/C1=C\c1cc(C)n(-c2ccccc2C)c1C	102	100	102	102	101	99
CCOc1cc(/C=N/Nc2nncc(-c3ccccc3)n2)ccc1O	87	85	84	74*	83	87
Cc1c(C)n(C)c2ccc(C(=O)Nc3cccc4ccccc34)cc12	95	95	96	96	97	95
COc1ccc(CC2(CO)CCN(S(=O)(=O)c3c(C)nn(C)c3Cl)CC2)cc1	96	96	98	99	96	95
O=C(Nc1nnc(-c2ccc3c(c2)OCCO3)o1)c1ccc(Cc2ccccc2)cc1	86	81	80	92	85	79*
O=[N+]([O-])c1cc(Br)c(O)c(C=Nc2ccc(N3CCOCC3)cc2)c1	97	87	79*	84	88	84
Cc1ccc(C(c2nnnn2C2CCCCC2)N2CCN3CCCC3C2)cc1 (stereo unspecified)	104	103	103	105	102	100

Screening data from PubChem.
